Assay outcomes from PubChem BioAssay.
D2 ag-1: activates the human D2 dopamine receptor; P14416; HEK293 T-REx D2 cells, calcium flux agonist mode; activation, % at 2 µM; actives 0.53% (n = 340,000);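 active means activation over 3 SD above normal in the single-dose calcium agonist read, cut at about 30% in these data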; further: 0% is about no effect
Target sequence (P14416 whole entry, looked up): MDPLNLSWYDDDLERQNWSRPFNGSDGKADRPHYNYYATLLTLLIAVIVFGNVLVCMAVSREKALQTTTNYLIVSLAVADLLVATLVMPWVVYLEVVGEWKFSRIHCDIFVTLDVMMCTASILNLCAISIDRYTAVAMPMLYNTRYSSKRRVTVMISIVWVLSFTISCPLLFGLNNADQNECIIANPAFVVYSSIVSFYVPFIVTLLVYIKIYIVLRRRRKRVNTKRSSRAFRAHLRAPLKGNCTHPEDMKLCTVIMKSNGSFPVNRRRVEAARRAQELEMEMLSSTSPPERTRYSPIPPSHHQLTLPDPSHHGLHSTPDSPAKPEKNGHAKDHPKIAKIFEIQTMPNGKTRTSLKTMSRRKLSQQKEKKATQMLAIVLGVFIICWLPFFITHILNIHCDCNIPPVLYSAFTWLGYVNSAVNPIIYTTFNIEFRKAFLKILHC
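In this primary screen, compounds producing a positive calcium signal within 180 s of addition to tetracycline-induced, force-coupled HEK293 Trex D2 cells are flagged; cells are dye-loaded with a no-wash calcium kit beforehand.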
D2 PAM-1: positive allosteric modulators of human D2 dopamine receptor. AID 485347. potentiation, % at 10 µM. actives 0.34% (n = 340,000). HEK293 T-REx D2, calcium flux, EC20 dopamine potentiation;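 active means potentiation over 3 SD above the plate norm, cut at about 30% in these data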; further: 0% is about no effect
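Tetracycline-induced HEK293 T-REx cells force-coupled to calcium signalling expressed D2; compounds were pin-added after a 10 s baseline, read kinetically 180 s, then an EC20 dopamine challenge followed with a further 180 s calcium read.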
D2 antag: antagonizes the human D2 dopamine receptor | P14416 | inhibition, % at 10 µM | actives 2% (n = 340,000) | HEK293 TREx D2 cells, calcium flux, dopamine EC80; in the data active means inhibition above about 30%; inactive means below that, where a call was filed; further: 0% is about no effect
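Calcium flux kinetic readout in an inducible HEK293 TREx D2 line plated overnight at 30 C. After 180 s compound exposure, an EC80 dopamine challenge follows with another 180 s kinetic read to detect antagonism.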
D2 PAM-2: potentiates the human D2 dopamine receptor allosterically; potentiation, % (concentration not given with the values); actives 0.23% (n = 360,000); DiscoveRx D2 beta-arrestin cells, luminescence, 90 min; 100% = 57 uM dopamine signal; in the data active means potentiation above about 50%; inconclusive means mostly about 30% to 49%
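PathHunter beta-arrestin assay in DiscoveRx D2 cells. Compounds were added with an EC20 of dopamine (50 nM final) for 90 min at 37 deg C. Luminescence was read 1 h after detection reagent, with 57 uM dopamine as the EC100 control.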
D2 ag-2: human D2 receptor agonism in beta-arrestin assay; P14416; DiscoveRx PathHunter D2 beta-arrestin, luminescence, 90 min; 100% = 57 uM dopamine signal; activation, % (test concentration not listed); actives 0.084% (n = 360,000); AID 624465; in the data active means activation above about 40%; inconclusive means between about 15% and that limit
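Agonist mode: compounds alone added to overnight-plated D2 PathHunter cells for 90 min at 37 C, with 57 uM final dopamine (EC100) defining full response. Beta-arrestin recruitment detected by chemiluminescent reagent, read after 1 h at ambient temperature.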
* hit, by the source's call; ? = inconclusive; . = no result given; ! = a repeat was not active. Only some compounds are listed: those with a hit (about 2.4% of all), similar ones and a draw of the others.

SMILES | D2 ag-1 | D2 PAM-1 | D2 antag | D2 PAM-2 | D2 ag-2
Nc1ncccc1OCc1cccc(C(F)(F)F)c1 | 0 | 32* | -10 | 2 | 5
CCc1nc2nc(C)c(NS(=O)(=O)c3ccc(F)cc3)c(=O)n2[nH]1 | -2 | 30 | 2 | -1 | 3
O=C(OCc1cc(=O)n2nc(-c3cccs3)sc2n1)c1ccccc1Br | 1 | 16 | . | . | .
Cc1cc(C)cc(NS(=O)(=O)c2cc(Br)cnc2N)c1 | 0 | 2 | 32* | 3 | 1
CC1O[C@@H](OC2C(COC3OC(CO)C(O)[C@H](O)C3O)OC(OC3CC[C@]4(C)C(CC[C@@]5(C)[C@@H]4CC=C4[C@@H]6CC(C)(C)CC[C@]6(CO)C(O)C[C@]45C)C3(C)C)C(O)C2O)C(O)C(O)C1O (some centres not stated) | . | . | . | -52 | 0
CCN1CCN(CC(O)COc2cccc(OC)c2)CC1 (configuration not stated) | 0 | 5 | 2 | -12 | 0
CCc1ccc(NS(=O)(=O)c2ccc3[nH]cc(C(=O)NCc4ccc(C)cc4)c(=O)c3c2)cc1 | 0 | 2 | . | . | .
CC(C)(C)Cn1c(=O)[nH]c(=O)c2cc([N+](=O)[O-])cnc21 | -1 | -1 | 35* | -6 | -2
O=C(Nc1ccc2c(c1)OCCO2)c1cccc2nc3ccccc3nc12 | 0 | 34* | -28 | -2 | -3
COc1ccc(C(CNC(=O)c2cc(F)c(F)c(F)c2F)N2CCOCC2)cc1 (configuration not stated) | -1 | -5 | 40* | -11 | -3
CCc1ccc(NC(=O)Cn2cnc3sc(C)c(S(=O)(=O)N4CCN(c5ccccc5OC)CC4)c3c2=O)cc1 | 0 | 8 | . | . | .
O=C(C1CC1)N1CCc2cc(Br)cc(S(=O)(=O)NCCN3CCOCC3)c21 | 0 | -16 | 40* | -9 | 0
Cc1ccc(Cl)cc1N1CCN(C(=O)CCCCCn2c(=O)[nH]c3ccccc3c2=O)CC1 | 0 | 9 | . | . | .
Cc1ccc(NC(=O)CN2CCC(NC(=O)c3cccc(F)c3)CC2)cc1C | 0 | -3 | 6 | -37 | 0
CCSc1nc2c(c(=O)[nH]c(=O)n2C)n1C/C=C(/C)Cl | 0 | 48* | 3 | 4 | -1
CCOC(=O)c1ccc(NC(=O)C2=C(C)C(=O)OC23CCCCCC3)cc1 | 1 | -10 | . | . | .
O=C(CSc1nc2ccc(Cl)cc2[nH]1)NCCc1ccccc1 | 0 | 7 | 39* | -13 | -1
CCOC(=O)C1CCN(C(=O)CCc2ccccc2)CC1 | 0 | -4 | -4 | -5 | -4
C/C(=N\OC(=O)c1ccccc1F)c1nccs1 | 0 | 41* | -6 | 6 | -1
COc1cccc(C2C3=C(CC(C)(C)CC3=O)Nc3n[nH]c(C)c32)c1 (configuration not stated) | 11 | 31* | -8 | -10 | 1
CCOC(=O)c1c(NC(=O)CSc2ncn[nH]2)sc(C)c1C | 0 | 1 | 38* | 7 | 2
CCOP(=O)(OCC)c1nc(-c2ccc(Br)cc2)oc1N1CCCCC1 | . | . | . | -4 | -1
COc1ccc(OC)c(CCNC(=O)CN2C(=O)CC(C)(C)S(=O)(=O)c3ccccc32)c1 | 0 | 34* | -1 | -3 | 1
Cc1ccccc1Cn1c(SCc2ccc(C(=O)NC(C)c3ccccc3)cc2)nc2ccncc21 (configuration not stated) | . | 14 | . | . | .
COC(=O)COc1ccc2c(=O)c(Oc3ccccc3)c(C)oc2c1 | 0 | 37* | -10 | -10 | -2
SMILES | D2 ag-1 | D2 PAM-1 | D2 antag | D2 PAM-2 | D2 ag-2
CCNc1nc(NCC)nc(N/N=C/c2ccc(N(C)C)cc2)n1 | 0 | -2 | -22 | -9 | -1
S=c1[nH]c(-c2ccccc2)cs1 | 0 | 11 | 8 | -16 | 5
O=C(c1ccc(CN2CCc3ccccc3C2)cc1)N1CCCCC1 | 14 | -20 | 35* | -37 | -2
c1ccc(OCCCCN2CCCCC2)cc1 | 1 | -14 | 0 | -12 | -2
C=C(C)Cn1c2ccc(NC(=S)NCc3ccccc3F)cc2c(=O)n1C | . | . | . | -6 | 103*
Cc1cccc(C(=O)OCC(=O)NN2C(=O)NC3(CCC(C)CC3)C2=O)c1O (configuration not stated) | 0 | 6 | 31* | 6 | 0
CCOc1ccccc1NC(=O)Nc1cc2c(cc1N1CCCCC1)n(CC)c(=O)n2CC | 1 | -8 | . | . | .
COC(=O)CC1=NN(c2ccccc2)C(=O)/C1=C\c1ccc(OC)cc1 | 3 | 2 | 56* | -9 | -5
O=C1S/C(=C\c2ccc(N3CCOCC3)o2)C(=O)N1c1ccccc1 | 31* | 5 | 4 | 0 | 1
CSc1oc(-c2ccco2)nc1S(=O)(=O)c1ccccc1 | 0 | -6 | 4 | -4 | -4
CCn1c(=O)cc(SCC(=O)N2CCN(C(=O)c3ccco3)CC2)c2ccccc21 | 0 | 21 | -1 | -10 | 0
COCCN(C(=O)COc1ccccc1)c1nnc(-c2cccnc2)s1 | 0 | -1 | -7 | 28 | 1
Cc1ccccc1NC(=O)CCn1cnc2onc(-c3ccc(F)cc3)c2c1=O | 0 | -3 | . | . | .
COc1ccccc1N1CCN(CC(=O)Nc2ccc3c(c2)OCCO3)CC1 | -1 | 19 | -24 | 5 | 1
COc1ccc(-c2cc3ccccc3oc2=O)cc1NC(=O)c1ccc(Br)o1 | 1 | -8 | -6 | -14 | -6
Cc1cc(C)cc(NC(=O)CN2CCN(c3ccccn3)CC2)c1 | 3 | 12 | 16 | -25 | 2
Cn1c(=O)c2cc(S(=O)(=O)NC(Cc3ccccc3)C(=O)Nc3ccc(F)cc3)ccc2n(C)c1=O (configuration not stated) | -1 | 4 | . | . | .
CCn1c(C(=O)N2CCC(C(=O)NCCc3ccc(OC)cc3OC)CC2)cc2sccc21 | -1 | 10 | . | . | .
COc1ccc(C(CNC(=O)COc2ccc(Cl)c(C)c2)N2CCOCC2)cc1 (configuration not stated) | 1 | -18 | . | . | .
CCc1ccc(NC(=O)CCn2cnc3ccccc3c2=O)cc1 | 0 | 3 | . | . | .
Oc1ccc2ccccc2c1CNn1cnnc1 | 0 | -7 | 33* | -3 | 1
CC(=O)NCCC(=O)Nc1cc(S(=O)(=O)N2CCCCC2)ccc1N1CCN(C)CC1 | 1 | -2 | -2 | -11 | -2
CN(/N=C/c1ccc(-c2ccc([N+](=O)[O-])cc2)o1)c1ccccc1 | 30* | 10 | 8 | 0 | 0
CCCCSCCCNC(=O)c1c[nH]c2ccc(S(=O)(=O)Nc3cccc(OC)c3)cc2c1=O | 0 | 6 | . | . | .
